# Source: PubChem
# HTT aggregate = reduces HttQ103-GFP aggregates in PC12 cells; PC12 HttQ103-GFP aggregates, Acumen cytometry, 40 h; Potency, µM (doses to about 46.1 µM), without a hit: top-dose activity change, negative = inhibition, actives largely listed as inhibitors; actives 1.1% (n = 220,000); AID 1688; note: potency is the fitted concentration of half-maximal effect; % is set by controls: 0 for no effect and ±100 for the full control effect; nearly all actives have a fitted effect of over 60% in size
#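 Multiplexed with ATP-based cell death, this channel scores GFP aggregates in PC12 cells expressing inducible HTTex1-Q103-GFP. Induction used 100 nM tebufenozide; compounds were tested in concentration series.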
# PI4K2A block = blocks human PI4K2A kinase activity. actives 0.13% (n = 420,000). purified PI4K2A, ADP-Glo luminescence, 1 h; stronger effect = lower value. activity change, negative = inhibition, % at 76.9 µM. Q9BTU6; in the data active = activity change below about -50%; inconclusive = mostly about -30% to -49%;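 note: -100% = wells without enzyme as full effect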
# Target sequence (Q9BTU6 whole entry, looked up): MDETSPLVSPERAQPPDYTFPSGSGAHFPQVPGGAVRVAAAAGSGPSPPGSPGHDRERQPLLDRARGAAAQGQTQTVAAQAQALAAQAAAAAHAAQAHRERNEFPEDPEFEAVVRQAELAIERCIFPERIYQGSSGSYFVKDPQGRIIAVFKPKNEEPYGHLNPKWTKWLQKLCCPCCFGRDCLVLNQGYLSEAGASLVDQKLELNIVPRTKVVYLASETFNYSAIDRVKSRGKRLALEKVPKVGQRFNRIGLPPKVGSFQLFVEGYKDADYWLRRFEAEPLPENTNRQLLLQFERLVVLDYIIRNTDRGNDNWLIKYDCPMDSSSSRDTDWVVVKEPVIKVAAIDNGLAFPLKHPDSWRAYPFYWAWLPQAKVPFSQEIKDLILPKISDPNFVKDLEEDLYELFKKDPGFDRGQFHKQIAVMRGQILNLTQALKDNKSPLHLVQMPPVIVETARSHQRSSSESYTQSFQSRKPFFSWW
#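 ADP-Glo luminescence measured ADP generated by PI4K2A enzyme (4 ug/mL before mixing) with 1.2 mM PI substrate (pre-mix) and 300 microM ATP (pre-mix). Tris pH7.5 buffer with MgCl2, Triton X-100; 1 h reaction at ambient temperature.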
# GALK inh = galactokinase (human) inhibition. P51570. Purified GALK, Kinase-Glo residual ATP luminescence. Potency, µM (titrated, usually from 57.5 µM), for inactives: at the highest dose activity change, negative = inhibition, usual class: inhibitors. actives 0.007% (n = 270,000). AID 1868; note: potency is the fitted concentration of half-maximal effect; % is set by controls: 0 for no effect and ±100 for the full control effect
#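 Galactose (100 uM) and ATP (35 uM) were turned over by 5 nM GALK for 1 h at RT. Kinase-Glo Plus then converted the remaining ATP into a luminescent signal.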
# HTT cytoprotect = cytoprotection in Huntington HTT-Q103 PC12 cell model. PC12 HTT-Q103 induced, cytoprotection, ATP luminescence, 40 h. actives 0.14% (n = 230,000). Potency, µM (series often up to 56.4 µM), for the others: cytoprotection (ATP increase), usual class: activators; note: potency is the fitted concentration of half-maximal effect; % of control where 0% means no effect; nearly all actives have a fitted effect of over 45% in size
#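 PC12 cells stably carrying ecdysone-inducible Htt exon 1 (Q103)–GFP were induced with 100 nM tebufenozide (final) alongside library compounds in a dose series. Cytoprotection was scored as retained ATP by ATPlite luminescence.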
# * hit, by the source's call; i = inactive; ? = inconclusive; . = not tested or not shown; [ ] = another dose, or the depositor's remark. This is one part of a sample in which hits are shown more often than they occur. Unless noted, calls come from the whole dose curve; as a rule, active = well fitted curve in the direction sought with a large enough effect; inconclusive = small, poorly fitted or top-dose-only effect, or another doubt; inactive = no such curve, though single readings can be large; an effect the other way counts as inactive or inconclusive.
SMILES,HTT aggregate,PI4K2A block,GALK inh,HTT cytoprotect
O=C1C=C(N2CCOCC2)c2cccc3cccc1c23,.,4,.,.
COc1ccc(N=c2scc(-c3ccc(S(=O)(=O)N4CCOCC4)cc3)n2CCCO)cc1,13µM*,.,-4%,11%[10 µM]
C/C(=C\C[Si](C)(C)C)CC[C@H](O)C1=CCCCC1=O,.,.,.,-23%
COc1ccc(C(=O)C2CCN(C(=S)Nc3ccc(F)cc3)CC2)cc1,-32%,12,5%,2.5µM*
CCOC(=O)c1ccccc1NS(=O)(=O)c1ccc(OCC)cc1,11µM*,-3,1%,-44%[10 µM]
COc1ccc(S(=O)(=O)CCC(=O)O)cc1,2.2µM*,-13,1%,-28%
CCN1C(=O)CC(N2CCN(c3ccc(Cl)cc3)CC2)C1=O (stereo unspecified),16%,-5,5%,2%
COC(=O)C1=C(C)NC(C)=C(C(=O)OCCCN2CCC(c3ccccc3)(c3ccccc3)CC2)C1c1cccc([N+](=O)[O-])c1 (stereo unspecified),?,2,.,-196%
Cc1cc(-n2c(C)cc(C(=O)COc3ccc4ccc(=O)oc4c3)c2C)no1,2%,-3,-2%,-20%
CCCc1[nH]nc2c1C(c1cn[nH]c1-c1ccc(F)cc1)C(C#N)=C(N)O2 (stereo unspecified),11µM*,-1,-2%,0%[1.9 µM]
COC(=O)[C@@H](NC(=O)N1CCc2nc(-c3ccccc3)c3c(c2C1)CO[C@@H](C)C3)C(C)C,.,.,.,-9%[10 µM]
NC(=O)c1ncn([C@@H]2O[C@@H](CO)[C@@H](O)[C@H]2O)n1,.,.,.,-12%[1.9 µM]
O=C1c2cccnc2-c2ncccc21,11%,3,6%,3%
O=C(NNc1nc(=O)c2cccnc2s1)c1ccccc1O,7.9µM*,13,-1%,-51%[10 µM]
O=C(CN1C2=NCCCN2c2ccccc21)c1cccc(Br)c1,4µM*,0,3%,-97%[10 µM]
COc1ccc(NS(=O)(=O)c2cccc(NC(=O)c3ccc(Cl)nc3)c2)cc1,2.5µM*,2,0%,14%[10 µM]
CCN(CC)C(=O)Cn1ncc2c([nH]c3ccccc32)c1=O,.,5,.,.
CCOc1ccc(Oc2c(Cl)c(Br)nn(Cc3cccc4ccccc34)c2=O)cc1,.,1,.,.
COC(=O)C(Cc1ccccc1)N1CCS(=O)(=O)CC1 (stereo unspecified),8%[9.22 µM],1,-1%,-22%
CCOc1ccc(N(CC(=O)Nc2cccc(Cl)c2)S(=O)(=O)c2c(C)noc2C)cc1,22µM*,0,1%,3%
Cc1ccc(S(=O)(=O)N2C(=O)/C(=C3\SC(=S)NC3=O)c3ccccc32)cc1,0.79µM*,.,-2%,.
C/C(=N\N=C(/N)SC1CC(=O)N(c2ccccc2)C1=O)c1cccs1 (stereo unspecified),1%,-2,-11%,0%
S=c1[nH]nc(Cc2sc(-c3ccccc3)nc2-c2ccccc2)o1,7%,5,28µM*,-43%
COc1ccc(NS(=O)(=O)c2ccc3c(c2)Cc2ccccc2-3)cn1,11µM*,-5,1%,9%
Cc1ccc(C(=O)N2CCN(c3ncccn3)CC2)cc1,.,5,3%,.
SMILES,HTT aggregate,PI4K2A block,GALK inh,HTT cytoprotect
O=c1c(Cc2ccc(Cl)cc2)c(O)ccn1Cc1cccc(Cl)c1,-32%,4,1%,-12%[10 µM]
OC[C@H]1O[C@H](O[C@]2(CCl)O[C@H](CCl)[C@@H](O)[C@@H]2O)[C@H](O)[C@@H](O)[C@H]1Cl,.,3,.,.
CC(C)Cn1c(=O)c(C(=O)NCc2ccccn2)c(O)c2ccccc21,7.9µM*,-5,-3%,-23%[10 µM]
N#CC(=C(/N)Sc1ccccc1N)/C(C#N)=C(/N)Sc1ccccc1N,.,.,.,-40%[1.9 µM]
COC(=O)c1ccccc1NC(=O)C1CCC(=O)N1S(=O)(=O)c1ccc(C)cc1 (stereo unspecified),18%,4,-1%,-8%
O=[N+]([O-])c1ccc(Oc2cccc3cccnc23)c([N+](=O)[O-])c1,22µM*,11,.,.
O=C1C(=O)c2cccnc2-c2ncccc21,.,-74*,.,.
